This test relates to SRMS. The following applies: concentration: 1 μM, replicates: in singlicate; n = 1.
`Cc1cccc(-c2nc(-c3ccc(S(C)(=O)=O)cc3)sc2-c2ccncc2)c1`: the “%Inh” value is recorded as 0%.
As to `CN1c2ccc(CNc3ccc(F)cc3)cc2-c2c(cnn2C)S1(=O)=O`, the “%Inh” value stood at 0%.
The figure for `O=C1Cc2cc(Nc3nc(NCc4cccc(S(=O)(=O)C(F)(F)F)c4)ncc3C(F)(F)F)ccc2N1` is 0%.
For the compound `COc1cc2c(cc1OC[C@@H](O)CO)ncc1c3ccc(C#N)cc3[nH]c21`, the “%Inh” value came to 0%.
Consider `COc1ccc(S(=O)(=O)NC2CCN(c3cc(C)nc(Nc4cccc(C#N)c4)n3)CC2)cc1.O=C(O)C(F)(F)F` [GSK1653539], for which the “%Inh” value was 0%.
Turning to `[2H]C([2H])(c1cccc(C(F)(F)F)c1C)n1ccn2c(=O)nc(N3CCOCC3)cc12` [GSK2336394], the “%Inh” value was 0%.
For `Cc1cccc(-c2nc(Nc3ccc4ncsc4c3)c3ccccc3n2)n1` [GW867588], the “%Inh” value is on record as 8%.
Consider `COc1cc2ncn(-c3cc(OCc4sccc4Cl)c(C(N)=O)s3)c2cc1OC` [GSK448459], for which the “%Inh” value is listed as 0%.
The figure for `CCc1ccnc(/C=C/c2n[nH]c3cc(Sc4ccccc4C(=O)NC)ccc23)c1` is 100%; for `C[C@@H](Oc1cc(-n2cnc3ccc(NC(=O)NC(C)(C)C)cc32)sc1C(N)=O)c1ccccc1Cl` [GSK346294] it is 0%.
The value for `COc1cc2c(cc1OCCN1CCN(C)CC1)ncc1c3ccc(C#N)cc3[nH]c21` was 0%.
With `COCCNC(=O)c1ccc(-c2cc(C(=O)NC3CC3)cc(F)c2C)cc1` [GW868318], the “%Inh” value stood at 24%.
As for `COc1cc(Nc2nccc(N3CCC(NC(=O)c4cccc(NC(C)=O)c4)C3)n2)cc(OC)c1OC` (centres unmarked) [GSK1379754], the “%Inh” value is 0%.
In the case of `CN1c2ccc(NCc3ccc(F)cc3)cc2-c2c(cnn2C)S1(=O)=O`, the “%Inh” value is 0%.
On to `Cc1nnc(-c2ccc3ncc(-c4ccc(S(C)=O)cc4)n3c2)o1` (centres unmarked), for which the “%Inh” value is on record as 0%.
On to `O=C(NCCCN1CCOCC1)c1cccc(Nc2nccc(Nc3ccc(Oc4ccccc4)cc3)n2)c1` [GW663929], for which the “%Inh” value was 97.5%.
The value for `Cc1cccc(Cn2ccn3c(=O)cc(N4CCOCC4)nc23)c1` [GSK2297542] was 11%; that for `Nc1nc(-c2ccc3c(N)n[nH]c3c2)cc(N2CCCC2)n1` [GSK2227430] was 0%; that for `Fc1ccc(-c2ncn(CCCN3CCOCC3)c2-c2cccnc2)cc1` [SB-211743] was 27%.
Turning to `O=C(NOCC1CC1)c1ccc(F)c(F)c1Nc1ccc(I)cc1Cl`, the “%Inh” value is given as 0%.
For `NS(=O)(=O)c1cccc(-c2ccc3ncc(N4CCOCC4)nc3c2)c1` [GSK1535721], the “%Inh” value was 6%.
With `Cn1ccc2ncnc(Oc3ccc(NC(=O)Nc4ccncc4)c(Cl)c3)c21`, the “%Inh” value is recorded as 0%.
For the compound `NS(=O)(=O)c1cccc(-c2ccc3nccc(-c4cccc(S(N)(=O)=O)c4)c3c2)c1` [GW867253], the “%Inh” value came out at 27%.
The figure for `CCc1nc(-c2cccc(C)c2)c(-c2ccnc(NCc3ccccc3)c2)s1` is 1%.
For the compound `O=C(Nc1cccc(-c2nn3ncccc3c2-c2ccnc(Nc3cccc(C(F)(F)F)c3)n2)c1)c1c(F)cccc1F` [GSK299495], the “%Inh” value was determined as 21%.
For `O=c1cc(N2CCOCC2)nc2n(Cc3cccc(F)c3)ccn12` [GSK2297430], the “%Inh” value is on record as 0%.
As to `O=C1NC(=O)C(N2CCc3ccccc32)=C1c1cccc(Cl)c1` [SB-408010], the “%Inh” value came to 0%.
The figure for `Cl.Oc1cccc(Nc2ccnc3cc(-c4ccncc4)ccc23)c1` [GW494601] is 0%; for `COc1ccc(COc2cc(-n3cnc4ccccc43)sc2C(N)=O)cc1` [GSK1024304] it is 0%.
The figure for `COc1ccc(Nc2ncc(C#N)c(Nc3ccccc3C(N)=O)n2)cc1N1CCN(C)CC1.Cl` [GSK1558669] is 99.5%; for `Cc1cn2c(=O)cc(N3CCOCC3)nc2n1Cc1cccc(Cl)c1Cl` [GSK2334006] it is 0%.
For the compound `N#Cc1c(N2CCOCC2)sc(-c2ccn[nH]2)c1-c1ccc(Cl)cc1`, the “%Inh” value was 0%.
The figure for `N#Cc1ccc(-c2cc(-c3c[nH]nc3-c3ccccn3)ccn2)cc1` [GW693028] is 0%; for `Cc1nnc(-c2ccc3occ(-c4ccc(C(C)O)cc4)c3c2)o1` (centres unmarked) it is 2%; for `Cc1c(Cn2c(C)nn3c(=O)cc(N4CCOC(C)C4)nc23)cccc1C(F)(F)F` (centres unmarked) [GSK2344444] it is 0%.

Values taken from paper PMC5540273 (PLoS ONE, 2017).
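Note: KINOMEscan kinase panel screen.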
